Measured values published in PubChem BioAssay (NCATS).
Records with an inconclusive call do not appear. The source made the active and inactive calls. Calls follow the shape of the dose curve; as a rule, active = well fitted cell-killing curve with a large enough effect; inconclusive = small, poorly fitted or top-dose-only effect; inactive = flat fitted curve, though single readings scatter.

assay: Cellular viability qHTS for adrenocortical cancer (ACC) cell line NCI-H295R (AID 1963990); settings: CellTiter-Glo ATP luminescence, 48 h; series mostly up to 46.1 µM; activity change, negative = viability loss: at the top concentration;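 also: 0% = DMSO only wells and -100% = full killing with cytotoxic reference compound; nearly all actives have a fitted effect of over 60% in size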
Outline: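 IC50 and maximal efficacy derive from four-parameter logistic modelling of titration curves, with reads scaled between DMSO-only wells (0%) and doxorubicin hydrochloride (100% inhibition). Compounds spanned up to 46 uM over 48 h.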

Compound | activity change, negative = viability loss | Potency
Cc1cccc(OCC(O)CNC(C)(C)C)c1C (stereo unspecified) | 1.01% (inactive) | –
CCOC(=O)C(O)c1ccccc1 (stereo unspecified) | 13.9% (inactive) | –
CCCCCOC(=O)Nc1nc(=O)n([C@@H]2O[C@H](C)[C@@H](O)[C@H]2O)cc1F | – | inactive
C=CCN1CCc2nc(N)sc2CC1 | -3.43% (inactive) | –
CCN(CC)CCNC(=O)c1cc(Cl)c(N)cc1OC | -12.7% (inactive) | –
CCCCCCCCCCC(CO)CCCCCCCC (stereo unspecified) | -8.83% (inactive) | –
CC(C)(C)c1nnc(NS(=O)(=O)c2ccccc2)s1 | 6.87% (inactive) | –
CC1(C)[C@@H]2CC[C@@]1(C)C(=O)C2 | 5.01% (inactive) | –
CCc1cccc2c(CCO)c[nH]c12 | -6.17% (inactive) | –
CC(C)C(=O)c1c(C(C)C)nn2ccccc12 | 4.87% (inactive) | –
O=C(Cn1ccnc1[N+](=O)[O-])NCCO | -1.95% (inactive) | –
Cn1c(=O)c2c(ncn2C)n(C)c1=O | – | inactive
CCN(CC)CC(=O)Nc1c(C)cccc1C(=O)OC | -4.93% (inactive) | –
NC(=O)c1cn(Cc2c(F)cccc2F)nn1 | 8.17% (inactive) | –
CCCCCCCC/C=C\CCCCCCCCN | 0.423% (inactive) | –
COc1ccc(CCC(C)=O)cc1 | -14.2% (inactive) | –
